{"source": "PubChem BioAssay", "data": [{"test": "hepatitis C replication reporter changes, two-sided – Huh7 cells, luciferase reporter, HCV replication inhibitor project, primary screen (AID 1109);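 note: huh7 hepatoma cells harbouring a luciferase neomycin HCV replicon reporter; luciferase luminescence as measure of HCV replicon replication; test concentration not given here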", "conditions": "Huh7 HCV replicon luciferase reporter, 48 h; higher = more signal", "values": [{"compound": "O=C1[C@H]2C=C(Br)[C@H](C[C@@H]2c2ccccc2)[C@@]12CO2", "z-score": -3.33}, {"compound": "COc1ccc(C#Cc2ccc3c(c2)[C@]2(C(=O)N3)[C@H](c3ccccc3OCCO)N3[C@H](c4ccccc4)[C@H](c4ccccc4)OC(=O)[C@H]3[C@@H]2C(=O)O)cc1", "z-score": -2.87}, {"compound": "O=C1O[C@H](c2ccccc2)[C@H](c2ccccc2)N2[C@H]1[C@@H](C(=O)N1CCN(c3ncccn3)CC1)[C@]1(C(=O)Nc3ccc(C#CC4=CCCCC4)cc31)[C@H]2c1ccc(O)cc1", "z-score": -1.98}, {"compound": "C=CC[C@@]1(C(N)=O)N=C(c2ccc(OCCCO)cc2)O[C@@H]1c1ccccc1CN=[N+]=[N-]", "z-score": -1.56}, {"compound": "COC(=O)[C@@]1(Cc2ccccc2)[C@H]2c3cc(C(=O)N4CCCC4)n(Cc4nc5ccccc5[nH]4)c3C[C@H]2CN1C(=O)c1ccccc1", "z-score": -1.89}, {"compound": "O=C1O[C@H](c2ccccc2)[C@H](c2ccccc2)N2[C@H]1[C@@H](C(=O)O)[C@]1(C(=O)Nc3ccc(C#CC4=CCCCC4)cc31)[C@H]2c1ccccc1OCCO", "z-score": -2.4}, {"compound": "COCCOC(=O)N1C(=O)[C@@]2(c3cc(C#Cc4ccc(OC)cc4)ccc31)[C@H](c1ccccc1OCCO)N1[C@H](c3ccccc3)[C@H](c3ccccc3)OC(=O)[C@H]1[C@@H]2C(=O)N1CCN(c2ncccn2)CC1", "z-score": -1.49}, {"compound": "C=C/C=C/[C@H]1C(=C)CN([C@@H](Cc2ccccc2)C(=O)OC)[C@@H]1[C@H](O)Cc1ccccc1", "z-score": -0.331}, {"compound": "C=CCOC(=O)[C@H]1[C@@H]2C(=O)O[C@@H](c3ccccc3)[C@@H](c3ccccc3)N2[C@@H](c2ccc(OCCOC(=O)[C@@H]3C[C@@H]4C(=O)N[C@@H](CCCC[N+](C)(C)C)C(=O)N4[C@@H]3c3ccc(O)cc3)cc2)[C@]12C(=O)Nc1ccccc12", "z-score": -1.11}, {"compound": "C[C@@H]1ON(c2cccc(C(=O)OC(C)(C)C)c2)[C@H](c2ccc(Br)cc2)[C@H]1C(=O)N1C(=O)OC[C@H]1Cc1ccccc1", "z-score": -1}, {"compound": "O=C1C2C=CC(C(O)c3ccc(F)cc3)N(Nc3ccccc3F)C2C(=O)N1c1ccccc1", "note": "(stereo not given)", "z-score": 0.912}, {"compound": "COc1ccc(CCN2C(=O)[C@@]3(Cc4ccccc42)c2ccccc2C(=O)N(Cc2ccccc2C(F)(F)F)[C@H]3c2ccc(CO)cc2)cc1", "z-score": -0.961}, {"compound": "COC(=O)[C@@]1(Cc2ccc(OC)cc2)[C@H]2c3cc(C(=O)N4CCCC4)n(Cc4ccsc4Br)c3C[C@H]2CN1C(=O)c1ccccc1", "z-score": -3.66}, {"compound": "O=C1NC(=O)C2C1C=CC(C(O)Cc1ccccc1)N2Nc1ccc(Cl)cc1Cl", "note": "(stereo not given)", "z-score": 0.458}, {"compound": "COC(=O)[C@@]1(Cc2ccccc2)[C@H]2c3cc(C(=O)N4CCCC4)n(CC4CC4)c3C[C@H]2CN1C(=O)c1ccccc1", "z-score": -2.17}, {"compound": "COC(=O)[C@@]1(Cc2ccc(F)cc2)[C@H]2c3cc(C(=O)N4CCCC4)n(Cc4ccc(C)o4)c3C[C@H]2CN1C(=O)c1ccccc1", "z-score": -2.32}, {"compound": "COc1cc2c(cc1OC)CN(C(=O)[C@H]1[C@@H]3C(=O)O[C@@H](c4ccccc4)[C@@H](c4ccccc4)N3[C@@H](c3ccc(O)cc3)[C@]13C(=O)Nc1ccc(C#CC4=CCCCC4)cc13)CC2", "z-score": -1.67}, {"compound": "[N-]=[N+]=Nc1ccccc1[C@H]1OC(c2ccc(OCCCO)cc2)=N[C@@]1(Cc1ccccc1)C(=O)O", "z-score": 1.09}, {"compound": "CC(C)N1C(=O)[C@@]2(Cc3ccccc31)c1ccccc1C(=O)N(C1CCCCC1)[C@H]2c1ccc(CO)cc1", "z-score": -1.26}, {"compound": "CCOC(=O)[C@H]1C/C=C/C[C@H](C(=O)OCC)C(=O)O[C@H]2[C@@H](OC)O[C@H](CO)[C@@H](OC(=O)Nc3ccc(C#N)cc3)[C@@H]2OC1=O", "z-score": -3.6}, {"compound": "CCCC=C(CCC)[C@@H](NS(=O)(=O)c1cccs1)c1ccc(C(=O)OC)cc1", "z-score": -2.93}, {"compound": "COC(=O)[C@@]1(Cc2ccc(F)cc2)[C@H]2c3cc(C(=O)N(C)C)n(Cc4nc5ccccc5[nH]4)c3C[C@H]2CN1C(=O)c1ccccc1", "z-score": -0.494}, {"compound": "CC(C)(C)OC(=O)CC[C@@]1(C(=O)NCC(O)CO)N=C(c2ccc(OCCCO)cc2)O[C@@H]1c1ccccc1N=[N+]=[N-]", "note": "(stereo not given in full)", "z-score": 0.0173}, {"compound": "CCOc1cc(C(O)C2C=CC3C(=O)N(c4ccccc4)C(=O)C3N2Nc2ccccc2)ccc1O", "note": "(stereo not given)", "z-score": -0.0374}, {"compound": "CN1C(=O)C2C=CC(C(O)Cc3ccccc3)N(Nc3ccccc3)C2C1=O", "note": "(stereo not given)", "z-score": -0.12}, {"compound": "COC(=O)C(CC#Cc1ccc2c(c1)[C@]1(C(=O)N2)[C@H](c2ccc(O)cc2)N2[C@H](c3ccccc3)[C@H](c3ccccc3)OC(=O)[C@H]2[C@@H]1C(=O)Nc1nc2ccccc2s1)C(=O)OC", "z-score": -0.322}, {"compound": "COc1ccc(C(=O)Nc2ccc(CN3C(=O)[C@@]4(O[C@@H](CCO)[C@H]([Si](C)(C)c5ccc(OC)cc5)[C@H]4C)c4ccccc43)cc2)cc1", "z-score": -5.15}, {"compound": "COCCOC(=O)N1C(=O)[C@@]2(c3cc(C#Cc4ccc(OC)cc4)ccc31)[C@H](C(=O)N1CCCCCCC1)[C@H]1C(=O)O[C@H](c3ccccc3)[C@H](c3ccccc3)N1[C@@H]2c1ccc(OCCO)cc1", "z-score": -1.7}, {"compound": "O=C1O[C@H](c2ccccc2)[C@H](c2ccccc2)N2[C@H]1[C@@H](C(=O)O)[C@]1(C(=O)Nc3ccc(C#CCCO)cc31)[C@H]2c1ccc(O)cc1", "z-score": 0.101}, {"compound": "CC(C)(C)C(=O)N[C@@H](c1ccc(Cl)cc1)[C@]1(C)C[C@H]1C1CCCCC1", "z-score": -0.409}, {"compound": "O=C(NCc1ccccc1)[C@@]1(Cc2ccccc2)N=C(c2ccc(OCCCO)cc2)O[C@H]1c1ccccc1", "z-score": -2.57}, {"compound": "CC(C)(C)OC(=O)CC[C@@]12N=C(c3ccc(OCCCO)cc3)O[C@@H]1c1ccccc1N(CCS(=O)(=O)c1ccccc1)C2=O", "z-score": -0.831}, {"compound": "[N-]=[N+]=NCc1ccccc1[C@@H]1OC(c2ccc(OCCCO)cc2)=N[C@]1(Cc1ccccc1N=[N+]=[N-])C(=O)N1CCOCC1", "z-score": -1.56}, {"compound": "COCCOC(=O)N1C(=O)[C@@]2(c3cc(C#CC4(O)CCCCCC4)ccc31)[C@H](c1ccc(O)cc1)N1[C@H](c3ccccc3)[C@H](c3ccccc3)OC(=O)[C@H]1[C@@H]2C(=O)Nc1nc2ccccc2s1", "z-score": -0.768}, {"compound": "COCCOC(=O)N1C(=O)[C@@]2(c3cc(C#CC4=CCCCC4)ccc31)[C@H](C(=O)N1CCc3cc(OC)c(OC)cc3C1)[C@H]1C(=O)O[C@H](c3ccccc3)[C@H](c3ccccc3)N1[C@@H]2c1ccc(OCCO)cc1", "z-score": -0.44}]}]}
